Source: PubChem BioAssay
Results with a measured potency or affinity are listed apart. Calls of active or inactive are those of the source. No rule for the calls is given here.

Molecular target: Plasmodium falciparum protein kinase 6 (PK6, PF3D7_1337100) (UniProt Q8IDW1)
Assay: PfPK6 kinase inhibitors, biochemical, TCAMS library (AID 1159586)
Conditions: recombinant PfPK6, Kinase-Glo ATP depletion luminescence

Plasmodium falciparum protein kinase 6 (PK6, PF3D7_1337100), sequence (Q8IDW1 1-305): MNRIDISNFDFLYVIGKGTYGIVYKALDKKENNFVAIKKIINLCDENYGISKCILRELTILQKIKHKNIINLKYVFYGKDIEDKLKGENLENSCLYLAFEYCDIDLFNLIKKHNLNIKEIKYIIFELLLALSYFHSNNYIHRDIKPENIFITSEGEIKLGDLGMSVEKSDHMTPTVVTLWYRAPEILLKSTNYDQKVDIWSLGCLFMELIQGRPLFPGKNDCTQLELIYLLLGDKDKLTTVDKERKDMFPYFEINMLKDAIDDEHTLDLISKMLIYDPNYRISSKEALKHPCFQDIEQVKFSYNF

outcome, inactive:
N#CCc1ccc(Nc2nccc(Nc3ccc(Oc4ccccc4)cc3)n2)cc1
CCNC(=O)Nc1ccc(-c2cnc(N)c(-c3nc4ccc(OC)cc4[nH]3)c2)cc1
CC(C)(CN)c1nc(-c2ccc(Br)c(O)c2)c(-c2ccncc2)[nH]1
Oc1cc(-c2nc(-c3ccccc3)[nH]c2-c2ccncc2)ccc1Cl
CC(C)(NCc1ncc[nH]1)c1nc(-c2ccc(Cl)c(O)c2)c(-c2ccncc2)[nH]1
O=C(Nc1cccc(-c2nn3ccccc3c2-c2ccnc(Nc3ccc(-c4ccn[nH]4)cc3)n2)c1)c1c(F)cccc1F
CC(C)(CNC(=O)C1CCN(Cc2ccc(Cl)cc2)CC1)c1nc(-c2ccc(Cl)c(O)c2)c(-c2ccncc2)[nH]1
CN(C)CCOc1ccc(-c2cc(-c3ccc(Cl)c(O)c3)c(-c3ccnc(N)n3)o2)cc1
CC(C)(CNC(=O)[C@H]1CCCN1)c1nc(-c2ccc(Cl)c(O)c2)c(-c2ccncc2)[nH]1
Nc1ncc(-c2cn[nH]c2)cc1-c1nc2ccc(Cl)cc2[nH]1
